Bioassay records (PubChem)
TsaE inh: qHTS Assay for Inhibitors of YjeE | AID 605, 2007 | Potency, µM | purified YjeE enzyme, qHTS inhibition assay | 0.05% of 71,000 active | tRNA threonylcarbamoyladenosine biosynthesis protein TsaE (Escherichia coli (strain …
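Fluorescence polarization of a BODIPY Texas Red–ADP probe (2 uM) bound to purified YjeE (10 uM) was read after 15 min room-temperature incubation with compounds. Loss of polarization marks inhibitors; ADP serves as titrated control.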
p53ts 32C kill: qHTS Screen for Compounds that Selectively Target Cancer Cells with p53 Mutations: Cytotoxicity of p53ts Cells at the Permissive Temperature. H1299-p53A138V at 32C, ATP luminescence viability, 24 h. 0.93% of 130,000 active. Potency, µM (series often up to 46.1 µM), for inactives: top-dose activity change, negative = cytotoxicity, usual class: cytotoxic. AID 924, 2007;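 also: potency is read from the fitted curve at half-maximal effect; 0% = DMSO and -100% = full killing by reference compound; nearly all actives have a fitted effect of over 55% in size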
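H1299-p53 A138V cells (temperature-sensitive p53) exposed 24 h to up to 46 uM compound at 32C, where p53 is wild-type in conformation. Viability read as ATP luminescence and normalised to DMSO and 100 uM tamoxifen. AC50 fitted with the Hill equation.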
p53ts 39C kill: qHTS Screen for Compounds that Selectively Target Cancer Cells with p53 Mutations: Cytotoxicity of p53ts Cells at the Nonpermissive Temperature; H1299-p53A138V viability at 39C, ATP luminescence, 24 h; Potency, µM (titrated, usually from 46.1 µM), inactives show at the top dose activity change, negative = cell killing, most hits filed as cytotoxic; 1.5% of 130,000 active; AID 902, 2007; also: potency is read from the fitted curve at half-maximal effect; % is scaled to controls: 0 for no effect and ±100 for the full control effect; nearly all actives have a fitted effect of over 55% in size
ERK AVP inh: qHTS Assay for Inhibitors of the ERK Signaling Pathway using a Homogeneous Screening Assay; HEK293-V1b, vasopressin-stimulated pERK AlphaScreen; Potency, µM (doses to about 57.5 µM), for the others: top-dose activity, negative = inhibition, actives largely listed as inhibitors; 0.99% of 72,000 active; also: potency is read from the fitted curve at half-maximal effect; % is scaled to controls: 0 for no effect and ±100 for the full control effect; nearly all actives have a fitted effect of over 55% in size
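qHTS, compounds titrated on V1b-expressing HEK293 cells. Preincubation 30 min at 37C, vasopressin 25 nM for 5 min, lysis 10 min, bead incubation 5 hr at room temperature.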
DNA Pol III inh: qHTS Assay for Inhibitors of DNA Polymerase III Holoenzyme System. AID 603, 2007. reconstituted DNA polymerase III holoenzyme replication, biochemical. Potency, µM (series often up to 57.1 µM), without a hit: top-dose activity change, negative = inhibition. 0.25% of 71,000 active; also: potency is read from the fitted curve at half-maximal effect; % is scaled to controls: 0 for no effect and ±100 for the full control effect
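Reconstituted *E. coli* holoenzyme (0.35 nM Pol III, 1 nM beta, 154 nM SSB, 2 nM primase) was preincubated with compound for 15 min at RT. Synthesis on 1.4 nM ssM13Gori ran 35 min, then was stopped with PicoGreen/EDTA and read as dsDNA fluorescence.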
Tau fil binding: qHTS Assay for Tau Filament Binding. AID 596, 2007. 2% of 71,000 active. Potency, µM (top dose mostly 57.1 µM), inactives show at the highest dose activity change, negative = inhibition. Microtubule-associated protein tau (Homo sapiens), P10636. recombinant tau filaments, thioflavin S fluorescence, 15 h; filaments grown with octadecylsulfate alongside compound;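 also: potency is read from the fitted curve at half-maximal effect; % is scaled to controls: 0 for no effect and ±100 for the full control effect; actives lower thioflavin S fluorescence by blocking filaments or displacing dye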
Target sequence (P10636 whole entry, looked up): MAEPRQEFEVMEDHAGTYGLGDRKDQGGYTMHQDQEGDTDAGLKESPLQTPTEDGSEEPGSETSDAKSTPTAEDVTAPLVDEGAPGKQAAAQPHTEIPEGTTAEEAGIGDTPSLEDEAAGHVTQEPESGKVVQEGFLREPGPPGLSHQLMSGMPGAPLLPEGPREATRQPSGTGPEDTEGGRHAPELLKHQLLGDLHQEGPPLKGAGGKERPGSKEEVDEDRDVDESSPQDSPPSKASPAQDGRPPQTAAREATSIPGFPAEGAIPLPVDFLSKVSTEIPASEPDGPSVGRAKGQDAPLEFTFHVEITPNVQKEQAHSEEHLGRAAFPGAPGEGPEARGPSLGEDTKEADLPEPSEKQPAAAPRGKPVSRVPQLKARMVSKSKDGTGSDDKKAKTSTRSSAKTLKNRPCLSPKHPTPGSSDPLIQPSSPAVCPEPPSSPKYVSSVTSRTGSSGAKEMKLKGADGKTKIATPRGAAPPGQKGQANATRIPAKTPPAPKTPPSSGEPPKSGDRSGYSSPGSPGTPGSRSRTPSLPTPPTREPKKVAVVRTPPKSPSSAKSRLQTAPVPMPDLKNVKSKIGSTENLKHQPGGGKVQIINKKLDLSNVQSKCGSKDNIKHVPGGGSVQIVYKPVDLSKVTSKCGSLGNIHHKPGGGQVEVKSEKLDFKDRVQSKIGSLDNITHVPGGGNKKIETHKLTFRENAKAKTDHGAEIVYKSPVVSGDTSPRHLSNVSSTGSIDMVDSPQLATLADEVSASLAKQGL
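Assay mix: 1 uM His-tagged tau, 30 uM sodium octadecylsulfate, thioflavine S dye in HEPES/NaCl/DTT buffer. Compound is added prior to the inducer. Fluorescence after 15 h at 37 C.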
The depositor's hits bear a star; i = inactive; u = inconclusive; x = no result given; [ ] = another dose, or the depositor's remark. Sampled rows, rich in hits. Any-hit rate of the full collection: about 3.2%. Calls follow the shape of the dose curve; as a rule, active = well fitted curve in the direction sought with a large enough effect; inconclusive = small, poorly fitted or top-dose-only effect, or another doubt; inactive = no such curve, though single readings can be large; an effect the other way counts as inactive or inconclusive.

SMILES | TsaE inh | p53ts 32C kill | p53ts 39C kill | ERK AVP inh | DNA Pol III inh | Tau fil binding
O=C(Nc1nc(-c2cc3ccccc3oc2=O)cs1)c1ccco1 | i | -2.2% | 3.2% | x | -20.5% | 127.7%
O=C(Nc1cc2c(cc1C(=O)c1ccc(Br)cc1)OCCO2)c1ccc(Cl)cc1 | x | 0.6% | 6.5% | x | x | x
O=C(Nc1ccc(F)cc1)c1ncn(-c2ccccc2)n1 | x | u | 15.8µM* | x | x | x
CCOc1ccc(NC(=O)Cn2c(=O)n(-c3ccccc3)c(=O)c3ccc(C(=O)NCc4ccc5c(c4)OCO5)cc32)cc1 | x | u | 12.6µM* | x | x | x
CC(=O)c1ccc(NC(=O)c2ccc(-n3cnnc3)cc2)cc1 | x | -2.8% | -22.3% | x | x | x
CCS(=O)(=O)c1oc(-c2ccc(F)cc2)nc1S(=O)(=O)c1ccccc1 | x | u | 2.51µM* | x | x | x
CCc1ccc(NC(=O)Cn2c(=O)n(-c3ccccc3)c(=O)c3ccc(C(=O)NCc4ccc5c(c4)OCO5)cc32)cc1 | x | -21.3% | 15.8µM* | x | x | x
CCOc1ccccc1O[C@@H](c1ccccc1)[C@@H]1CNCCO1 | i | 3.1% | -13.4% | 35.2% | 0.8% | 31.6µM*
COc1ccccc1NC(=O)CSc1nc2c(oc3ccccc32)c(=O)n1-c1ccccc1F | x | 11.7% | -4.1% | x | x | x
CCOc1ccccc1C(=O)Nc1cc(Cl)ccc1O | i | u | u | 10µM* | 0.6% | 112.4%
CCCN1CCN(CCNC(=O)Nc2ccc(OC)c(OC)c2)CC1 | x | -0.7% | -12.0% | x | x | x
CCOC(=O)c1ccc(-c2ccc(/C=C(\C#N)C(=O)Nc3cccc(C)c3)o2)cc1 | x | 0.3% | -8.6% | x | x | x
Cc1cccc(C#Cc2ccccc2)n1 | i | 12.6µM* | u | 10.2% | -1.7% | u
CCc1ccc(-c2cn3nc(CC)sc3n2)cc1 | x | 12.6µM* | 6.31µM* | x | x | x
CCOc1ccc2nc(-c3ccccc3)[nH]c2c1 | i | 6.31µM* | 5.01µM* | -7.1% | -2.0% | -5.5%
CCn1nnc2cc(C(=O)Nc3ccc(Cl)cc3C)ccc21 | x | -1.3% | 14.6% | x | x | x
CCCCCCc1c(O)c2ccccc2[nH]c1=O | i | -7.5% | -2.1% | -0.4% | -6.3% | -16.7%
COC(=O)c1cc(NC(=O)Cn2nc(C)n3cccc3c2=O)cc(C(=O)OC)c1 | x | -4.1% | -1.3% | x | x | x
O=C(CC(Nc1ccc(Cl)cc1)C(=O)O)c1ccccc1 (stereo not given) | x | 25.1µM* | u | x | x | x
CCN1C(C)=C(C(=O)OC)C(c2ccccc2)N2C(=O)[C@@]3(C(=O)OC)O[C@@]12C1C(=O)N(C)C(=O)C13 (stereo not given in full) | x | 6.7%[9.22 µM] | 0.7%[9.22 µM] | -2.1%[11.5 µM] | x | x
N#Cc1cc2c(nc1SCC(=O)Nc1nccs1)CCCCC2 | i | u | u | -4.6% | 5.0% | i
CCOc1ccccc1NC(=O)CSc1nnc2[nH]c(=O)cc(C)n12 | x | 7.8% | -9.1% | x | x | x
CCCn1c(=N)c(C(=O)NCc2ccc3c(c2)OCO3)cc2c(=O)n3cccc(C)c3nc21 | i | -4.2% | 10.9% | -0.7% | -20.5% | 1.58µM*
CN1C=CC=C/C1=C(\C#N)c1nc2ccccc2[nH]1 | i | 1.4% | -13.6% | -13.4% | -9.4% | 31.6µM*
O=c1cc(-c2ccccc2)nc2cc(-c3ccc(F)cc3)[nH]n12 | x | -20.5% | 10µM* | x | x | x
SMILES | TsaE inh | p53ts 32C kill | p53ts 39C kill | ERK AVP inh | DNA Pol III inh | Tau fil binding
O=[N+]([O-])c1cccc2c[nH]nc12 | i | 10.3% | 8.7% | -9.2% | 15.8µM* | u
Cc1ccc(-c2nnc(Nc3cccc(C(F)(F)F)c3)c3ccccc23)cc1S(=O)(=O)N1CCOCC1 | x | 4.7% | 0.9% | x | x | x
Clc1ccccc1-c1nccc(NCCN2CCOCC2)n1 | i | -1.3% | -12.9% | -24.6% | 2.6% | -11.9%
COc1cccc(CC(=O)Nc2ccc3nc(N4CCC(C)CC4)cc(C)c3c2)c1 | x | -0.4% | 0.5% | x | x | x
CCN1C(=O)c2cccc3c(S(=O)(=O)Nc4ccccc4OC)ccc1c23 | i | -4.6% | -11.8% | -2.0% | -3.4% | 20µM*
CC(=O)c1c(C)nc(-c2ccc(Cl)cc2)nc1N=CN(C)C | i | -29.5% | -3.3% | -26.2% | 8.1% | 25.1µM*
CC(C)C1C(C#N)=C(N)Oc2n[nH]c(-c3cccs3)c21 (stereo not given) | i | 6.9% | -5.8% | 15.8µM* | -8.3% | -8.1%
COc1ccc(-c2cc3nc(C4CCN(C(=O)OC(C)(C)C)CC4)c(C(=O)Nc4cc(Cl)cc(Cl)c4)cn3n2)cc1 | x | -7.5% | 18.2% | x | x | x
CC(C)OC(=O)c1ccc(N2C(=O)C3CC=CCC3C2=O)cc1 (stereo not given) | i | -3.3% | -2.5% | -6.5% | -1.9% | -3.0%
Cc1ccccc1-c1nc2scc(CCNS(=O)(=O)c3ccccc3)n2n1 | x | 9.2% | -11.0% | x | x | x
Cc1cc(C(=O)Nc2ccc3c(c2)OCCO3)co1 | x | 10µM* | 15.8µM* | x | x | x
CC1CCCCN1C(=O)CSc1nc2ccsc2c(=O)n1Cc1ccccn1 (stereo not given) | i | 1.0% | -5.4% | 25.1µM* | -3.4% | 21.8%
COCCCN1C(=O)c2[nH]nc(-c3ccccc3O)c2C1c1ccc(OCc2ccccc2)cc1 (stereo not given) | x | 25.4% | 12.6µM* | x | x | x
Cc1ccc(CN(Cc2ccco2)C(=O)COc2ccc(Cl)cc2)o1 | x | -2.1% | -28.3% | x | x | x
Cc1c(Cl)cccc1-n1c(SCC(=O)NCc2ccccc2)nc2n[nH]c(C)c2c1=N | x | -11.6% | -9.5% | x | x | x
CCCc1nnc(NC(=O)C(CC)Sc2nnc3c4ccccc4n(C)c3n2)s1 (stereo not given) | x | -2.9% | 3.2% | x | x | x
Fc1ccc(Nc2nc(-c3ccoc3)nc3ccccc23)cc1 | i | 17.8% | 15.3% | -17.7% | -10.4% | 12.6µM*
COc1ccccc1N1CCN(C(=O)COc2ccc(Cl)cc2)CC1 | i | -3.2% | -11.4% | 31.6µM* | -2.3% | -12.0%
Cc1ccc(S(=O)(=O)c2nc(-c3ccc(F)cc3)oc2N2CCN(c3ccccc3)CC2)cc1 | x | 12.4% | 13.7% | x | x | x
OCC1OC(/C=C\c2ccccc2)C=CC1Oc1ccc2c(c1)OCO2 (stereo not given) | x | -7.2%[9.22 µM] | u | 6.2%[11.5 µM] | x | x
O=C1OC2(c3cc(Br)c(O)c(Br)c3Oc3c2cc(Br)c(O)c3Br)c2c(Cl)c(Cl)c(Cl)c(Cl)c21 | 39.8µM* | -3.9%[1.84 µM] | 3.2% | u | 78.0% | 0.126µM*
CC(C)C(=O)Nc1ccccc1OCc1cc(=O)n2ccccc2n1 | x | -5.8% | -14.2% | x | x | x
